About 83,000 compounds went through this panel and 20% of them were active in at least one assay; those are over-represented in the sample as a whole.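 Cells were grown in 96-well plates and exposed to the test compound at a single concentration for 48 hours; results are reported as percent growth, with values below 10 considered active.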 A number with no mark means an inactive call. Activity calls are given as the source filed them.
System: HCT-116 colon
Test: NCI-60 one-dose screen, 48 h (100 = growth as untreated, 0 = no growth, -100 = all killed)
Conditions: 10 µM unless noted

Structure (SMILES) | growth [%]
O=C(OCc1ccccc1)n1nnc2ccccc21 | 98.1
COC1(OC)C2(Cl)C(Cl)=C(Cl)C1(Cl)C1COCC12 (configuration not stated) | 91.5
CCOC(=O)CO | 102
COc1cc(C(=O)NC(=S)NCc2ccncc2)cc(OC)c1OC | 97.3
Nc1ncnc2c1ncn2C1OC(CO)C2OC21 (configuration not stated) | 108
CC(C)(C)[Si](C)(C)OCC1OC(n2cnc3c(N)ncnc32)CC1OS(C)(=O)=O (configuration not stated) | 102
Cc1ccc(C)c(CCO)c1 | 107
CC(=O)CSc1ncnc2nc[nH]c12 | 88.7
CCOC(OCC)C(=O)c1ccccc1 | 108
CCCCCCCCCCCCCCCCOc1ccccc1NC(=O)CC(C)=O | 97.5
CC1(c2ccccc2)CO1 (configuration not stated) | 101
Cc1ccc(C)c(CN(C)C)c1O | 112
O=Cc1ccc(O)c(O)c1 | 98.5
C/C(=N\N=C(/C)c1cccc([N+](=O)[O-])c1)c1cccc([N+](=O)[O-])c1 | 89.8
Cc1nc(C)c(C(=O)O)cc1C(=O)O | 111
CCN(CC)CCCC(C)NC(=S)N/N=C(\C)c1ccccn1 (configuration not stated) | 23.9
COc1ccc(-c2csc(NC(=O)Nc3nc(-c4ccc(OC)cc4)cs3)n2)cc1 | 64.2
NC(CSSCC(N)C(=O)O)C(=O)O (configuration not stated) | 18.6
Cc1cc(Cc2ccccc2)c(O)c(Cc2ccccc2)c1 | 73.5

Structure (SMILES) | growth [%]
NNc1ncnc2nc[nH]c12 | 24
CCCOCc1cn[nH]n1 | 107
CCN(C(=O)Nc1ccccc1Cl)c1ccccc1 | 112
Cc1ccc(O)c(N)c1 | 111
CC(C)(C)NCCC(O)c1cc(C(F)(F)F)nc2c(C(F)(F)F)cccc12 (configuration not stated) | 56.8
CC1CC2C3CCC4=CC(=O)CCC4(C)C3CCC2(C)C1(O)C(=O)CO (configuration not stated) | 109
c1cc(CNCCNCc2ccncc2)ccn1 | 95.2
CC(C)Sc1ncnc2nc[nH]c12 | 103
Cc1cc2nc(C)c(C)nc2cc1C | 112
NNC(=O)CCCCl | 108
COc1cccc(N=CNc2cccc(OC)c2)c1 | 92.2
Cc1c(Cl)cccc1NC(=S)NC(=O)c1ccccc1 | 106
Cc1[nH]c(=S)[nH]c(=O)c1C | 110
COc1cc(-c2ccc(NC(=O)CC(C)=O)c(OC)c2)ccc1NC(=O)CC(C)=O | 105
Clc1ncnc2nc[nH]c12 | 102
CN(C)c1ncnc2c1cnn2C | 105
CC1CC(C)S(=O)(=O)C1 (configuration not stated) | 114
Cc1cc(C(=O)NN)c(C#N)c(=O)[nH]1 | 100

System: HCC-2998 colon
Test: as above
Conditions: 10 µM unless noted

Structure (SMILES) | growth
O=C(OCc1ccccc1)n1nnc2ccccc21 | 103%
COC1(OC)C2(Cl)C(Cl)=C(Cl)C1(Cl)C1COCC12 (configuration not stated) | 105%
CCOC(=O)CO | 103%
COc1cc(C(=O)NC(=S)NCc2ccncc2)cc(OC)c1OC | 115%
Nc1ncnc2c1ncn2C1OC(CO)C2OC21 (configuration not stated) | 105%
CC(C)(C)[Si](C)(C)OCC1OC(n2cnc3c(N)ncnc32)CC1OS(C)(=O)=O (configuration not stated) | 103%
Cc1ccc(C)c(CCO)c1 | 103%
CC(=O)CSc1ncnc2nc[nH]c12 | 97.5%
CCOC(OCC)C(=O)c1ccccc1 | 112%
CCCCCCCCCCCCCCCCOc1ccccc1NC(=O)CC(C)=O | 104%
CC1(c2ccccc2)CO1 (configuration not stated) | 111%
Cc1ccc(C)c(CN(C)C)c1O | 102%
O=Cc1ccc(O)c(O)c1 | 93.3%
C/C(=N\N=C(/C)c1cccc([N+](=O)[O-])c1)c1cccc([N+](=O)[O-])c1 | 98%
Cc1nc(C)c(C(=O)O)cc1C(=O)O | 101%
CCN(CC)CCCC(C)NC(=S)N/N=C(\C)c1ccccn1 (configuration not stated) | 56.8%
COc1ccc(-c2csc(NC(=O)Nc3nc(-c4ccc(OC)cc4)cs3)n2)cc1 | 100%
NC(CSSCC(N)C(=O)O)C(=O)O (configuration not stated) | 9.17% (active)

Structure (SMILES) | growth
Cc1cc(Cc2ccccc2)c(O)c(Cc2ccccc2)c1 | 101%
NNc1ncnc2nc[nH]c12 | 78%
CCCOCc1cn[nH]n1 | 104%
CCN(C(=O)Nc1ccccc1Cl)c1ccccc1 | 111%
Cc1ccc(O)c(N)c1 | 110%
CC1CC2C3CCC4=CC(=O)CCC4(C)C3CCC2(C)C1(O)C(=O)CO (configuration not stated) | 104%
c1cc(CNCCNCc2ccncc2)ccn1 | 102%
CC(C)Sc1ncnc2nc[nH]c12 | 108%
Cc1cc2nc(C)c(C)nc2cc1C | 110%
NNC(=O)CCCCl | 102%
COc1cccc(N=CNc2cccc(OC)c2)c1 | 98.9%
Cc1[nH]c(=S)[nH]c(=O)c1C | 103%
COc1cc(-c2ccc(NC(=O)CC(C)=O)c(OC)c2)ccc1NC(=O)CC(C)=O | 100%
Clc1ncnc2nc[nH]c12 | 89.6%
CN(C)c1ncnc2c1cnn2C | 98%
CC1CC(C)S(=O)(=O)C1 (configuration not stated) | 99%
Cc1cc(C(=O)NN)c(C#N)c(=O)[nH]1 | 112%

Reference: PubChem BioAssay (NCI)
